Screens (PubChem)
Shown are actives, neighbours in structure and some others; about 9.2% of the full set was active somewhere.
SMN2 splice enh: qHTS Assay for Enhancers of SMN2 Splice Variant Expression. actives 2.8% (n = 210,000). AID 1458, 2008. Potency, µM (series often up to 46.1 µM), most hits filed as activators. HEK293 SMN2-luciferase splicing reporter, luminescence, 30-36 h; note: nearly all actives have a fitted effect of over 55% in size
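HEK293 cells carry an SMN2 minigene-luciferase reporter in which exon 7 inclusion puts luciferase in frame. Cells were seeded at 2000 cells/well, attached for 10-12 hours, then exposed to compounds for 30-36 hours at 37C before ONE-Glo luminescence.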
Rab9 promoter act: qHTS Assay for Rab9 Promoter Activators. actives 2.8% (n = 320,000). Huh7 Rab9 promoter-luciferase reporter, luminescence, 24 h. Potency, µM (titrated, usually from 9.22 µM), most hits filed as activators; note: nearly all actives have a fitted effect of over 60% in size
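Rab9 promoter-driven luciferase in stably transfected Huh7 cells; 1500 cells/well rested 2 h, exposed to compound in DMSO for 24 h at 37 °C, 5% CO2. Luminescence read 10 min after adding luciferase reagent at ambient temperature.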
FLuc modulator: qHTS profiling assay for firefly luciferase inhibitor/activator using purifed enzyme and Km concentrations of substrates (counterscreen for miR-21 project); Luciferin 4-monooxygenase (Photinus pyralis), P08659; purified FLuc, Km substrates, luminescence inhibition; Potency, µM (highest dose often 57.5 µM), usual class: inhibitors; actives 6.9% (n = 360,000); AID 588342, 2011; note: nearly all actives have a fitted effect of over 55% in size
Target sequence (P08659 whole entry, looked up): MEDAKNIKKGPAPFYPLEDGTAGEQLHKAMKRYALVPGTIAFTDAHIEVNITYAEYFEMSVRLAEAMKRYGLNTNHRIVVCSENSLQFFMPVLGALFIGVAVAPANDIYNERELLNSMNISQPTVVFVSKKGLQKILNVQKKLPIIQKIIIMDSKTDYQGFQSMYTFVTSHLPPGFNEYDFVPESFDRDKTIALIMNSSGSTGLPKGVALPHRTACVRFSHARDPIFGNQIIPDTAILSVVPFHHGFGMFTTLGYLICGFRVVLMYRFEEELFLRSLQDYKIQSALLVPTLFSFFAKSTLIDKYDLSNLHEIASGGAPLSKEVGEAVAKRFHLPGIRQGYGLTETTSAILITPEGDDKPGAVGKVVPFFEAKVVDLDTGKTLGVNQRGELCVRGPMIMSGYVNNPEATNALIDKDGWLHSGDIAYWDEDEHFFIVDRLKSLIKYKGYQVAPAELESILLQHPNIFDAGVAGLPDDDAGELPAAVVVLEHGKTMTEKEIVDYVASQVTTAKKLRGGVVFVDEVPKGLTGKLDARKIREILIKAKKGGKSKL
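Purified P. pyralis luciferase (10nM final) with 10uM D-luciferin and 10uM ATP (Km levels) in 50mM Tris acetate pH 7.5, 10mM Mg acetate, 0.01% Tween-20, 0.05% BSA; qHTS 6-point titration, ~60 µM downward; luminescence read.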
ELG1 genotoxic: qHTS screen for small molecules that induce genotoxicity in human embryonic kidney (HEK293T) cells expressing luciferase-tagged ELG1 | AID 504466, 2011 | HEK293T ELG1-luciferase reporter, luminescence, 16 h | actives 1.3% (n = 330,000) | Potency, µM (top dose mostly 46 µM), hits mostly activators; note: nearly all actives have a fitted effect of over 60% in size
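Genotoxicity was scored as increased ELG1-luciferase reporter signal, measured by ONE-Glo luminescence (30 min, room temperature). Compound or vehicle exposure of the HEK293T reporter cells lasted 16 hr at 37°C.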
ELG1 repair inh: qHTS screen for small molecules that inhibit ELG1-dependent DNA repair in human embryonic kidney (HEK293T) cells expressing luciferase-tagged ELG1. HEK293T ELG1-luciferase reporter, luminescence, 16 h; DNA damage induced by 5-fluorouridine. Potency, µM (highest dose often 46.1 µM), most hits filed as inhibitors. actives 2.3% (n = 330,000). AID 504467, 2011; note: nearly all actives have a fitted effect of over 55% in size
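In this reporter screen, reduction of luminescence relative to DMSO vehicle indicated activity. Compounds and 5-fluorouridine were added together to 2,000 cells per well, incubated for 16 hr at 37 °C, then developed with ONE-Glo.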
NPC1 prom act: qHTS Assay for NPC1 Promoter Activators; Huh7 NPC1 promoter luciferase reporter, 24 h; Potency, µM (series often up to 9.22 µM), actives largely listed as activators; actives 2.4% (n = 320,000); AID 485313, 2010; note: nearly all actives have a fitted effect of over 60% in size
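Stable NPC1-promoter luciferase Huh7 line; cpd (DMSO) 24 h, 37 °C, 5% CO2; Amplite luciferase reagent 10 min RT; luminescence readout. qHTS format.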
Numbers stand for hits; . = inactive; ? = inconclusive; / = no result given; [ ] = another dose, or the depositor's remark. Calls come from the whole dose curve; as a rule, active = well fitted curve in the direction sought with a large enough effect; inconclusive = small, poorly fitted or top-dose-only effect, or another doubt; inactive = no such curve, though single readings can be large; an effect the other way counts as inactive or inconclusive.

SMILES	SMN2 splice enh	Rab9 promoter act	FLuc modulator	ELG1 genotoxic	ELG1 repair inh	NPC1 prom act
CCOC(=O)c1c(-c2ccccc2)csc1NC(=O)c1ccc(S(=O)(=O)N2CC(C)OC(C)C2)cc1 (stereo not given)	.	.	.	.	.	.
O=C(c1cc2cc(Br)ccc2o1)N1CCOCC1	/	?	21.3µM	.	?	.
CC(C)[C@H](NC(=O)Nc1ccc(Oc2ccccc2)cc1)C(=O)O	.	.	24µM	.	.	.
CN(Cc1ccccc1)CC(O)COc1ccc(CNCc2ccc(Cl)s2)cc1 (stereo not given)	/	.	.	.	.	.
CCCC(=O)Nc1ccc(NC(=O)c2ccccc2OC)cn1	.	.	?	.	.	.
N/C(=N\OC(=O)c1cccc(Br)c1)c1ccccn1	/	3.98µM	0.426µM	?	?	3.55µM
CCCCN(C)C(=O)C1CCCN(S(=O)(=O)c2ccc3c(c2)oc(=O)n3C)C1 (stereo not given)	/	.	.	.	.	.
O=C(c1cccc(F)c1)N1CCN(C(=O)c2cc(-c3ccc(Cl)cc3Cl)on2)CC1	/	.	11µM	.	?	.
Cc1ccc(OCCCn2c(=O)sc3ccccc32)cc1	.	.	17µM	.	?	.
Cc1cc(-c2ccccc2)nc(SCC(=O)c2cccc([N+](=O)[O-])c2)n1	.	.	.	.	.	.
O=C(N/N=C/c1ccco1)Nc1ccccc1	/	4µM	19µM	?	?	3.2µM
COC(=O)c1cc(OC)c(OC)cc1NC(=O)Nc1ccc(OC)cc1	.	.	.	.	.	.
CCc1cc(=O)oc2cc(C)cc(OCC(=O)NCCc3c[nH]c4ccccc34)c12	/	.	.	.	5.8µM	.
O=C(Nc1ccc2c(c1)OCCO2)c1cccc(S(=O)(=O)N2CCCCC2)c1	.	.	?	.	.	.
COc1ccc(Nc2oc(/C=C/c3cccc(OC)c3)nc2C#N)cc1	.	/	.	/	/	/
CCOc1ccc(C(C)=O)cc1COc1ccc(C)nc1[N+](=O)[O-]	/	.	.	.	.	.
COc1cc(C(=O)NC(=S)Nc2ccc(Cc3ccncc3)cc2)cc(OC)c1OC	/	.	.	.	13µM	.
Cn1c2ccc(F)cc2c2nc3ccccc3nc21	/	.	?	?	.	.
CC1=C(C(=O)OCc2ccc(C)cc2)C(c2ccccc2C(F)(F)F)CC(=O)N1 (stereo not given)	.	/	.	/	/	/
Cn1c(NC(=O)c2ccc(C(C)(C)C)cc2)cc(=O)n(C)c1=O	.	.	.	9.2µM	?	.
O=C(O)/C=C/c1ccccc1Oc1ccc(Cl)cc1Cl	.	.	15.1µM	.	.	.
COc1ccccc1CN(Cc1cc2c(C)ccc(C)c2[nH]c1=O)Cc1nnnn1Cc1ccco1	.	.	.	.	18µM	.
COc1ccc(OC)c(/C=N/NC2=NS(=O)(=O)c3ccccc32)c1	/	.	.	.	.	.
COC1=CC(C)C2CC3OC(=O)CC4C(C)=C(OC)C(=O)C([C@]2(C)C1=O)[C@]34C (stereo not given in full)	.	/	/	/	/	/
CN(C(=O)CCn1c(=S)oc2ccccc21)c1ccc(F)cc1	.	.	.	.	?	.
SMILES	SMN2 splice enh	Rab9 promoter act	FLuc modulator	ELG1 genotoxic	ELG1 repair inh	NPC1 prom act
O=C(N/N=C/c1ccc(Cl)cc1)Nc1ccccc1	?	?	4.3µM	?	?	?
O=C(CSc1nnc(NC(=O)c2ccccc2)s1)NC1CCCC1	/	?	2.69µM	.	?	?
Cc1cc(/C=C2\C(=N)N3N=CSC3=NC2=O)c(C)n1Cc1ccccc1	/	?	1.3µM	?	?	?
Cc1c(NC(=O)C(C)OC(=O)C23CC4CC(CC(Br)(C4)C2)C3)c(=O)n(-c2ccccc2)n1C (stereo not given)	.	.	.	.	?	.
CC(CC(=O)Nc1cccnc1)c1ccccc1 (stereo not given)	.	.	.	.	.	.
COc1ccc(-c2csc(N(CC(C)C)C(=O)c3ccco3)n2)cc1	/	.	.	.	.	.
Cc1nn(-c2ccccc2)c(N)c1N=Nc1cccc(S(=O)(=O)N2CCOCC2)c1	/	.	?	.	.	.
NC(=NCc1ccco1)NC(=O)c1ccc(Cl)cc1	/	?	17µM	?	?	?
CCOc1ccc(CCNC(=O)c2cc3sc(Cl)cc3n2C)cc1OCC	.	.	.	.	.	.
Cc1c(C(=O)N/N=C/c2ccc(O)c(Br)c2)sc(N)c1C#N	?	.	13.5µM	?	.	.
Cc1ccccc1-c1ccc(/C=C2/SC(N3CCOCC3)=NC2=O)o1	/	.	?	.	8.2µM	.
CNCC(=O)N1CCN(c2ncc(C(F)(F)F)cc2Cl)CC1	.	.	.	.	.	.
Cc1ccc(N2Cc3ccccc3C2=O)cc1	/	0.5µM	1.9µM	1.6µM	?	0.45µM
Cc1ccc(NC(=O)c2ccco2)c(NC(=O)Cc2cccs2)c1	.	.	.	.	.	.
COc1cc(-c2nnn(CC(=O)NC3CCS(=O)(=O)C3)n2)ccc1OCc1ccccc1 (stereo not given)	?	.	12µM	?	?	?
CC(OC(=O)c1ccc(O)cc1)C(=O)Nc1cc(C(F)(F)F)ccc1Cl (stereo not given)	/	.	.	.	?	.
O=C1OCCC1Sc1nnc(-c2ccco2)o1 (stereo not given)	.	.	.	.	.	.
CCn1nnc(NC(=O)c2sc3ccccc3c2Cl)n1	11.2µM	?	9.53µM	20.6µM	?	2.24µM
Cc1sc(NC(=O)CSc2nnc(CCNC(=O)c3cccs3)n2C)nc1-c1ccccc1	?	.	.	.	16.4µM	.
C=CCn1c(=O)c2c(nc3n2CCCN3Cc2ccccc2)n(C)c1=O	/	.	.	.	.	.
O=C(/C=C/c1ccccc1)Nc1ccc(N2CCCCC2)cc1	?	3.98µM	?	?	?	?
CC(C)(C)Nc1nc2ccc([N+](=O)[O-])cc2o1	/	.	.	.	?	.
O=C(CN1CCOCC1)Nc1ncc(Cc2cccc(Cl)c2Cl)s1	.	.	.	.	.	.
CCCCCCn1c(CN2CCN(C(=O)c3ccco3)CC2)nc2c1c(=O)n(C)c(=O)n2C	.	.	.	.	13µM	.
Cc1cccc(NC(=O)COC(=O)C2COc3ccccc3O2)c1C (stereo not given)	/	/	/	.	.	/
Cc1c(-c2ccc(OCc3ccccc3)cc2)nc2ccccc2c1C(=O)O	/	.	21µM	.	?	.
O=C(c1ccc(CN2CCOCC2)cc1)N1CCN(c2cccc(Cl)c2)CC1	.	.	.	.	.	.
